# Laboratory results as given in PubChem BioAssay (NCATS).
# Where “and” joins values, the source holds several entries; their conditions need not be identical. Identical values can stand only once. Inconclusive results are not listed. Entries that show only a call come without a potency. Calls of active or inactive are those of the source. Unless noted, the call rests on the fitted dose curve.
# How the values were obtained:
# [1] = target: Bile acid receptor (Homo sapiens) (UniProt Q96RI1); assay: qHTS assay for small molecule antagonists of farnesoid X receptor signaling (AID 588526)
# Summary of the method: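 Antagonist mode: titrated compounds tested against chenodeoxycholic acid stimulation (normalized to 50 uM CDCA and DMSO) in GeneBLAzer HEK293T cells for 16 h. Beta-lactamase read by CCF4 fluorescence; IC50 from Hill fits.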
# [2] = target: Glucocorticoid receptor (Homo sapiens) (UniProt P04150); assay: qHTS assay for small molecule agonists of glucocorticoid receptor signaling (AID 588532; active means well fitted curve in the direction sought with a large enough effect in the signal ratio, with a control signal flat; the % refers to the signal ratio); conditions: HeLa MMTV-bla, beta-lactamase ratio, agonist, 18 h; stronger effect = higher value; percent of dexamethasone control, DMSO zero
# Summary of the method: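 MMTV-bla HeLa beta-lactamase reporter cells in 1% charcoal/dextran FBS medium, compounds up to 92 uM for 18 h at 37 C, CCF4 readout; normalized to 0.1 uM dexamethasone (100%), EC50 and efficacy from Hill fits.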
# [3] = qHTS assay for small molecule antagonists of peroxisome proliferator-activated receptor delta signaling (AID 588535; active means well fitted inhibition curve with a large enough effect in the signal ratio, with a control signal flat, not every such curve was filed as active; the % refers to the signal ratio;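 on max response: cells co-treated with a PPAR-delta agonist as stimulator during compound exposure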); conditions: HEK293T PPARd-UAS-bla, beta-lactamase FRET ratio, 18 h; 460 nm channel
# Summary of the method: (§1)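 Cells were seeded at 4000 per well in assay medium containing 2% charcoal/dextran FBS and held 5 hrs at 37 C. Compounds were then added for 18 hrs. CCF4 substrate was applied for 2 hrs at room temperature before fluorescence reading.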
# [4] = target: Peroxisome proliferator-activated receptor delta (Homo sapiens) (UniProt Q03181); assay: as above
# Summary of the method: as §1
# [5] = target: Peroxisome proliferator-activated receptor gamma (Homo sapiens) (UniProt P37231); assay: qHTS assay for small molecule agonists of peroxisome proliferator-activated receptor gamma signaling (AID 588536; active means well fitted curve in the direction sought with a large enough effect in the signal ratio, with a control signal flat, not every such curve was filed as active; the % refers to the signal ratio)
# Summary of the method: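 Ratiometric blue/green fluorescence (405 nm excitation; 460 and 530 nm emission) from CCF4-loaded HEK293 reporter cells serves as signal. Exposure to test compounds lasts 16 h at 37 C in medium containing 1% charcoal/dextran-treated serum.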
# [6] = target: Peroxisome proliferator-activated receptor gamma (Homo sapiens) (UniProt P37231); assay: qHTS assay for small molecule antagonists of peroxisome proliferator-activated receptor gamma signaling (AID 588537; active means well fitted inhibition curve with a large enough effect in the signal ratio, with a control signal flat, not every such curve was filed as active; the % refers to the signal ratio;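 further: reporter cells co-stimulated with 50 nM rosiglitazone agonist during compound treatment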)
# Summary of the method: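 Step one: plate 3000 HEK293 UAS-bla cells per well in medium with 1% stripped serum and hold 6-6.5 h at 37 C. Step two: add compound and 50 nM agonist for 16 h. Step three: CCF4 loading, fluorescence read.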
# [7] = target: Vitamin D3 receptor (Homo sapiens) (UniProt P11473); assay: qHTS assay for small molecule antagonists of vitamin D receptor signaling (AID 588541);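 further: receptor activated by calcitriol during compound treatment; series mostly up to about 77 µM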
# Summary of the method: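 VDR-UAS-bla HEK293T cells in 2% charcoal-stripped FBS were stimulated with 1-alpha,25-dihydroxyvitamin D3 (3 nM final) plus compound for 16 h at 37 C. The beta-lactamase CCF4 readout was normalized to 50 nM agonist and DMSO, and Hill fits gave IC50.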
# [8] = target: Vitamin D3 receptor (Homo sapiens) (UniProt P11473); assay: qHTS assay for small molecule agonists of vitamin D receptor signaling (AID 588543)
# Summary of the method: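 Agonist-mode beta-lactamase reporter: HEK293T VDR-UAS-bla cells in charcoal-stripped 2% FBS, compound series 16 h 37 C, CCF4 2 h RT. EC50 from Hill fit, scaled against DMSO and 50 nM calcitriol control.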
# [9] = target: Thyroid hormone receptor beta (Homo sapiens) (UniProt P10828); assay: qHTS assay for small molecule agonists of thyroid hormone receptor beta signaling (AID 588545)
# Summary of the method: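 TR-UAS-bla GripTite HEK 293 cells (2500/well, medium with 2% charcoal/dextran FBS) were treated in agonist mode for 18 h at 37 C, titrated. Beta-lactamase was read by CCF4 ratio after 2 h; normalized to 10 nM T3 (100%) and DMSO, Hill-fitted for EC50 and efficacy.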
# [10] = qHTS assay for small molecule antagonists of retinoid X receptor alpha signaling (AID 588546; active means well fitted inhibition curve with a large enough effect in the signal ratio, with a control signal flat, not every such curve was filed as active; the % refers to the signal ratio;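 further: cells stimulated with 9-cis-retinoic acid as agonist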); conditions: HEK293T RXRa-UAS-bla, beta-lactamase ratio, antagonist mode; measured here: W530 green channel, cytotoxicity proxy
# Summary of the method: (§2)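 Beta-lactamase reporter inhibition, read as CCF4 fluorescence ratio (ex 405, em 460/530 nm) after 2 h at RT. HEK293T UAS-bla cells, 2500/well, were stimulated with 9-cis-RA at 500 or 100 nM final alongside test compound for 18 h at 37 C.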
# [11] = target: Retinoic acid receptor RXR-alpha (Homo sapiens) (UniProt P19793); assay: as above; conditions: HEK293T RXRa-UAS-bla, beta-lactamase ratio, antagonist mode
# Summary of the method: as §2
# [12] = target: Thyroid hormone receptor beta (Homo sapiens) (UniProt P10828); assay: qHTS assay for small molecule antagonists of thyroid hormone receptor beta signaling (AID 588547; active means well fitted inhibition curve with a large enough effect in the signal ratio, with a control signal flat, not every such curve was filed as active; the % refers to the signal ratio;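 further: cells stimulated with 0.4 nM T3 agonist during compound exposure; series mostly up to about 77 µM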); conditions: TR-UAS-bla HEK293, beta-lactamase ratio, antagonist mode, 18 h
# Summary of the method: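 TR-UAS-bla GripTite HEK293 cells in 2% charcoal/dextran FBS medium; compounds 0.59 nM to 92 uM with T3 at 0.4nM final, 18 h at 37 C. Beta-lactamase read by CCF4 fluorescence (460/530 nm); Hill fits gave IC50 and efficacy.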
# [13] = target: Voltage-gated inwardly rectifying potassium channel KCNH2 (Homo sapiens) (UniProt Q12809); assay: qHTS Assay for Small Molecule Inhibitors of the Human hERG Channel Activity (AID 588834; active means well fitted inhibition curve with a large enough effect;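 further: top concentration of the series differs between compounds; lower thallium flux fluorescence means stronger hERG block; nearly all actives have a fitted effect of over 50% in size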)
# Summary of the method: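 Kinetic FDSS fluorescence; U2OS + hERG BacMam (~100 virus particles/cell); FluxOR Tl+ flux; ~10 min cpd; AC50 (Hill).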
# [14] = target: Androgen receptor (Homo sapiens) (UniProt P10275); assay: qHTS assay for small molecule antagonists of androgen receptor signaling (AID 588516; active means well fitted curve in the direction sought with a large enough effect in the signal ratio, with a control signal flat, not every such curve was filed as active; the % refers to the signal ratio)
# Summary of the method: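 Antagonist mode: inhibition of R1881-stimulated (10 nM final) bla reporter in GeneBLAzer AR HEK 293 cells, 16 h at 37C, compounds titrated. IC50 and efficacy from Hill-equation fits of 405/460–530 nm FRET ratios.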
# [15] = qHTS assay for small molecule agonists of retinoid X receptor alpha signaling (AID 588544); conditions: HEK293T RXRa-UAS-bla, beta-lactamase reporter, 18 h; 530 nm emission; further: potency means the concentration at half of the fitted maximal effect
# [16] = target: Retinoic acid receptor RXR-alpha (Homo sapiens) (UniProt P19793); assay: as above
# [17] = target: Luciferin 4-monooxygenase (Photinus pyralis) (UniProt P08659); assay: Biochemical firefly luciferase enzyme assay for NPC (AID 624030; active means well fitted inhibition curve with a large enough effect;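 further: purified P. pyralis luciferase at 10 nM with luciferin and ATP substrate; series mostly up to about 59 µM; nearly all actives have a fitted effect of over 70% in size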)
# Summary of the method: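 Purified P. pyralis luciferase at 10 nM in 50 mM Tris Acetate (final), luminescence read within 5 minutes of enzyme addition to compounds. Activity normalised to PTC124 versus DMSO; concentration-response curves classed by r2, magnitude and activity.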
# Sequence of Vitamin D3 receptor (Homo sapiens) (P11473 whole entry, looked up): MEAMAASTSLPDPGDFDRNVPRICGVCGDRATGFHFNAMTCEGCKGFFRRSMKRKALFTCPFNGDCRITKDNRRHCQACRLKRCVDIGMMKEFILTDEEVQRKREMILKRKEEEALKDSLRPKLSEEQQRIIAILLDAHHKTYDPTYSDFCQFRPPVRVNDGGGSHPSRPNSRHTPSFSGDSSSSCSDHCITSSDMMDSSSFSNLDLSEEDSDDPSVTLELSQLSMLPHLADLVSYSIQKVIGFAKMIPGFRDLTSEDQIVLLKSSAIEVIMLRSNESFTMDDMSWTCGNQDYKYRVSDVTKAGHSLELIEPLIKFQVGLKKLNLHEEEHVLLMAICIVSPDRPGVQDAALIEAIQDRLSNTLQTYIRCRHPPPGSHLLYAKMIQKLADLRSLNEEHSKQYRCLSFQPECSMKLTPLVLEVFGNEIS
# Sequence of Peroxisome proliferator-activated receptor delta (Homo sapiens) (Q03181 whole entry, looked up): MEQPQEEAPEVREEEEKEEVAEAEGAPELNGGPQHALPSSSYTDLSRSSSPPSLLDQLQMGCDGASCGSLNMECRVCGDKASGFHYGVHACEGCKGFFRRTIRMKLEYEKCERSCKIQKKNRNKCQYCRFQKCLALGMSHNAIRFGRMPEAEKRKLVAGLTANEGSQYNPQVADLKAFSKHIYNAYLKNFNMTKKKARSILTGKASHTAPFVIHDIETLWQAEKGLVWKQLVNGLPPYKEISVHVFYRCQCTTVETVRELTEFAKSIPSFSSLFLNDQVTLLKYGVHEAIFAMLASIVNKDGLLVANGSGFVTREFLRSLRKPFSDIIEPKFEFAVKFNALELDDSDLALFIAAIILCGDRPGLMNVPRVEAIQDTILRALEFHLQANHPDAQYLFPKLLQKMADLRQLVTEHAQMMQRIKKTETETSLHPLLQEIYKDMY
# Sequence of Retinoic acid receptor RXR-alpha (Homo sapiens) (P19793 whole entry, looked up): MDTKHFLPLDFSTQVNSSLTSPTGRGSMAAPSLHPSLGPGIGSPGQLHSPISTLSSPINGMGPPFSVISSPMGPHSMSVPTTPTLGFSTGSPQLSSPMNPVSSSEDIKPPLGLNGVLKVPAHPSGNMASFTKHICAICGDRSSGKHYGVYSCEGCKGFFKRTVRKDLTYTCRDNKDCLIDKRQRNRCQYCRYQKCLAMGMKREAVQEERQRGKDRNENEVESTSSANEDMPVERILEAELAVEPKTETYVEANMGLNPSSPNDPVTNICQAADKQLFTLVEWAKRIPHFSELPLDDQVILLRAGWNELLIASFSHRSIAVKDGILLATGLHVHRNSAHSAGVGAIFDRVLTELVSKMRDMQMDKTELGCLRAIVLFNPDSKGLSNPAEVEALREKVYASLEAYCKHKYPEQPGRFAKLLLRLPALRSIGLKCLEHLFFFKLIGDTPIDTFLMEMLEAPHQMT
# Sequence of Glucocorticoid receptor (Homo sapiens) (P04150 whole entry, looked up): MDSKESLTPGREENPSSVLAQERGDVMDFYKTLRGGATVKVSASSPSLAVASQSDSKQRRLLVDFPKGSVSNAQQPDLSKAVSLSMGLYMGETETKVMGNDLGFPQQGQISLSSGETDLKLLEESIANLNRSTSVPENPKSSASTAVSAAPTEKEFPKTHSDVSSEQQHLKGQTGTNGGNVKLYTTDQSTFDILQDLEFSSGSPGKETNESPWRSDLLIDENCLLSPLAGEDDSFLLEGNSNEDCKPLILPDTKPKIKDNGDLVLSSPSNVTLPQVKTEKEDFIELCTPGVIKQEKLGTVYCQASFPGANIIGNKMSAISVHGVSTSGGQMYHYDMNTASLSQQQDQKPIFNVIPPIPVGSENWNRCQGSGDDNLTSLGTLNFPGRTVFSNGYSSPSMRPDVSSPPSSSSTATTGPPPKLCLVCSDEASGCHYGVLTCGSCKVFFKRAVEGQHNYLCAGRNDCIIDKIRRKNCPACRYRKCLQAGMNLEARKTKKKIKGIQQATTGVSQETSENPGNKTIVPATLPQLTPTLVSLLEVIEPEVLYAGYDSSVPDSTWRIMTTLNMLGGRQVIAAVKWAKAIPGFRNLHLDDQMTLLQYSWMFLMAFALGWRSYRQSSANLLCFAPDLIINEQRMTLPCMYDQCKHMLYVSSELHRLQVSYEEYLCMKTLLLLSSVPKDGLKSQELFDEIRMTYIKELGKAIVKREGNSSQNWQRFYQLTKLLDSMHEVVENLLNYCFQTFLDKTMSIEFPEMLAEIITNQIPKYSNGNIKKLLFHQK
# Sequence of Thyroid hormone receptor beta (Homo sapiens) (P10828 whole entry, looked up): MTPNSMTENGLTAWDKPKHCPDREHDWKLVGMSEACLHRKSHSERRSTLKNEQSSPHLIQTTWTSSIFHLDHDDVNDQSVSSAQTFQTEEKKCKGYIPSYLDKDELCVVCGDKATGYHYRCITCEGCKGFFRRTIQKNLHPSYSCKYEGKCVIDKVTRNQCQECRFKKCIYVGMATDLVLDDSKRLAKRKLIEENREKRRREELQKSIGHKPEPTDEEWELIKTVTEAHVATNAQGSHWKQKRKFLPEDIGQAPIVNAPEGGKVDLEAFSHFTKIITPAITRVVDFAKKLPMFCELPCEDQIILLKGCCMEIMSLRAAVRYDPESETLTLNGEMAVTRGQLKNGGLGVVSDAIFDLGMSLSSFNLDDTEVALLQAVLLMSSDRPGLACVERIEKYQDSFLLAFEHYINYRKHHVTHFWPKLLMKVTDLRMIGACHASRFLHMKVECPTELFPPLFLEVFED
# Sequence of Peroxisome proliferator-activated receptor gamma (Homo sapiens) (P37231 whole entry, looked up): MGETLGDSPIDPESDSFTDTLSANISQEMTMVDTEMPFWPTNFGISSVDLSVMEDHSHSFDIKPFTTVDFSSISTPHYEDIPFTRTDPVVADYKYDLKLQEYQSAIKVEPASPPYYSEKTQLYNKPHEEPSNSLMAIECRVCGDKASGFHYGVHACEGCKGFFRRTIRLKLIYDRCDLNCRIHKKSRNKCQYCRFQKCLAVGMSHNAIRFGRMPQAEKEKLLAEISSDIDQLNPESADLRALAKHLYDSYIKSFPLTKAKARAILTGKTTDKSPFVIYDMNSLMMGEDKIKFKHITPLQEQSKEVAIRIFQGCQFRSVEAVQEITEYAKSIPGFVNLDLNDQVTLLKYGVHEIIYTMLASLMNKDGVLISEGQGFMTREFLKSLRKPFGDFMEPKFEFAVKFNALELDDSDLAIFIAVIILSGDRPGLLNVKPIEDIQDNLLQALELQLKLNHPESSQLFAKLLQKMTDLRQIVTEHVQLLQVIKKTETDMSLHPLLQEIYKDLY
# Sequence of Luciferin 4-monooxygenase (Photinus pyralis) (P08659 whole entry, looked up): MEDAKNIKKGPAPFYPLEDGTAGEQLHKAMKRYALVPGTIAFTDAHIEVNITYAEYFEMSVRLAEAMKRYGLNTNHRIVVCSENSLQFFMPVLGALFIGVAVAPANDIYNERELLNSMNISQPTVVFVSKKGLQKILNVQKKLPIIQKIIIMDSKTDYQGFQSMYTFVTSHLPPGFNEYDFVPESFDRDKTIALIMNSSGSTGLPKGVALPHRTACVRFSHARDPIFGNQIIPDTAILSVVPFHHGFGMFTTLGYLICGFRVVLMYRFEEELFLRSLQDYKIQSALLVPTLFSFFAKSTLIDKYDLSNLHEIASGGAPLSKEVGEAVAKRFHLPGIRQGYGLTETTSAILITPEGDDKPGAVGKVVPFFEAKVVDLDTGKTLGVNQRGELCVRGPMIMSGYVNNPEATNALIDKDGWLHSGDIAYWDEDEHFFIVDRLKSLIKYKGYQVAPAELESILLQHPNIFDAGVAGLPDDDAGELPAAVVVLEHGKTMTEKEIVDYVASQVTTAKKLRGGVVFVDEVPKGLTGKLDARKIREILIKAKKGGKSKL
# Sequence of Bile acid receptor (Homo sapiens) (Q96RI1 whole entry, looked up): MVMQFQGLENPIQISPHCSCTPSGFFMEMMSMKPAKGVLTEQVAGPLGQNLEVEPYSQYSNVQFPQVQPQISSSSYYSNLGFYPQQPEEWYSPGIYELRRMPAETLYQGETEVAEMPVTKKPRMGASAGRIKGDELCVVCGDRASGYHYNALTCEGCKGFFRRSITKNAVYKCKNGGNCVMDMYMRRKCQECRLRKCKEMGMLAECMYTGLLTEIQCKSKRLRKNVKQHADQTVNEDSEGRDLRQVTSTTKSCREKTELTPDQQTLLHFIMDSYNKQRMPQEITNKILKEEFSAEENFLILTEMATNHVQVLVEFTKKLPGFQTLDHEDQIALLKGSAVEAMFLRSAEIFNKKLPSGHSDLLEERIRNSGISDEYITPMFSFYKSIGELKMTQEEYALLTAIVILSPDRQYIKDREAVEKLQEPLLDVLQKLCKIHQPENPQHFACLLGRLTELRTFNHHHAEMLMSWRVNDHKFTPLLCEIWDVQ
Structure (SMILES),outcome [1],activation [2],max response [3],outcome [4],outcome [5],outcome [6],outcome [7],outcome [8],outcome [9],max response [10],max response [11],activity change % (negative = inhibition) [12],Potency [13],outcome [14],max response [15],Potency [16],Potency [17]
CC(C)(C)c1ccc(O)c(O)c1,inactive,27.4% (inactive) and -11.3% (inactive),-11.7% and -3.04%,inactive,inactive,inactive,inactive,inactive,inactive,3.05% and -10.4%,-35.8% (inactive) and -24.1% (inactive),-12.4% (inactive) and -14.4% (inactive),inactive,–,–,–,–
O=C(c1ccccc1)c1ccccc1,inactive,-1.61% (inactive) and 0.77% (inactive),3.99% and -25%,inactive,–,–,inactive,inactive,–,-0.815% and -2.27%,29.2% (inactive) and -10.9% (inactive),–,–,inactive,-13.1% and -5.43%,inactive,inactive
c1ccc2occc2c1,inactive,–,–,–,inactive,–,inactive,inactive,inactive,-13.5% and -7.35%,6.36% (inactive) and -5.03% (inactive),–,inactive,–,-16.2%,inactive,inactive
Cc1cc(C(C)(C)C)c(O)c(C(C)(C)C)c1,inactive,-5.33% (inactive) and 4.56% (inactive),13.8%,inactive,inactive,inactive,–,–,inactive,–,–,-7.42% (inactive),–,–,-14.9%,17.8 µM (active),inactive
